From PubChem BioAssay (NCATS)
“And” between values parts separate entries of the source, which are not always exact repeats. Identical values can stand only once. Results filed as inconclusive are left out. The source made the active and inactive calls. Calls follow the shape of the dose curve; as a rule, active = well fitted curve in the direction sought with a large enough effect; inconclusive = small, poorly fitted or top-dose-only effect, or another doubt; inactive = no such curve, though single readings can be large; an effect the other way counts as inactive or inconclusive.

Assays:
[1] = molecular target: Cellular tumor antigen p53 (Homo sapiens) (UniProt P04637); test: Primary qHTS for small molecule compounds that upregulate eGFP-tagged delta133p53alpha (in N-terminal) cells. (AID 2060322); settings: NCI-H358 eGFP-delta133p53alpha fluorescence, 24 h; activation: active compounds read high; also: nearly all actives have a fitted effect of over 75% in size; also: potency is read from the fitted curve at half-maximal effect;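 as to activation: series mostly up to about 56 µM; 0% = DMSO vehicle and 100% = reference activator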
Sequence of Cellular tumor antigen p53 (Homo sapiens) (P04637 whole entry, looked up): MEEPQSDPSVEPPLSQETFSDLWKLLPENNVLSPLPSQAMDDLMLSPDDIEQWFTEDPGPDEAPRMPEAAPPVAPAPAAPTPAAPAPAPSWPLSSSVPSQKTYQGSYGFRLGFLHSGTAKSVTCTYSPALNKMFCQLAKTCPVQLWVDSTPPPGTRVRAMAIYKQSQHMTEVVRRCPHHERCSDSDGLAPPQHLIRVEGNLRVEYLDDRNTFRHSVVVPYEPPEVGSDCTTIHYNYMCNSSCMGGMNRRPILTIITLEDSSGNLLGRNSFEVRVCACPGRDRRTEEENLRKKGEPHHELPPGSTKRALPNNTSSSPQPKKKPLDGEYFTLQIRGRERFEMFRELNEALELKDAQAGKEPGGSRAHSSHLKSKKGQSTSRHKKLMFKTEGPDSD
In short: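 NCI-H358 cells pre-induced 24 h with 10 ng/ml doxycycline to express N-terminal eGFP-delta133p53alpha, then dosed 24 h at 37C without doxycycline; fixed, Hoechst-stained, GFP intensity by laser scanning cytometry, normalized to DMSO (0%) and 57.5 uM 5-azacytidine (100%).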

[2] = BET inhibitor-based combinations targeting novel dependencies in MECOM-rearranged (r) AML: SET-2 cell line (AID 2202231); settings: SET-2 AML cells viability, CellTiter-Glo luminescence, 48 h; viability: active compounds read low, concentration not given here; also: nearly all actives have a fitted effect of over 35% in size; also: potency is read from the fitted curve at half-maximal effect;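 as to viability: plate controls were DMSO treated cells for no effect and wells without cells for full effect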
In short: (§1)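 Luminescent ATP readout (CellTiter-Glo) after 48 hr drug exposure gives viability. Curves span 11 concentrations and are normalized to DMSO and empty wells. Activity is reported as area under the curve and its Z-transform within each cell line.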

[3] = BET inhibitor-based combinations targeting novel dependencies in MECOM-rearranged (r) AML: OCI-AML3 cell line (AID 2202232); settings: Potency: OCI-AML3 viability; also: nearly all actives have a fitted effect of over 35% in size; also: potency is read from the fitted curve at half-maximal effect
In short: as §1

[4] = BET inhibitor-based combinations targeting novel dependencies in MECOM-rearranged (r) AML: MV-4-11 cell line (AID 2202233); also: nearly all actives have a fitted effect of over 45% in size; also: potency is read from the fitted curve at half-maximal effect
In short: (§2)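 Luminescent ATP readout (CellTiter-Glo, 15 min at room temperature) after 48 hr drug exposure gave viability. Dose-response curves, normalized to DMSO and empty-well controls, were summarized as area under the curve and its mean-centred Z-score.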

[5] = BET inhibitor-based combinations targeting novel dependencies in MECOM-rearranged (r) AML: HNT-34 cell line (AID 2202234); also: nearly all actives have a fitted effect of over 35% in size; also: potency is read from the fitted curve at half-maximal effect
In short: as §2

[6] = BET inhibitor-based combinations targeting novel dependencies in MECOM-rearranged (r) AML: UCSD-AML1 cell line (AID 2202235); also: nearly all actives have a fitted effect of over 40% in size; also: potency is read from the fitted curve at half-maximal effect
In short: as §2

[7] = BET inhibitor-based combinations targeting novel dependencies in MECOM-rearranged (r) AML: AML-191 cell line (AID 2202236; also: nearly all actives have a fitted effect of over 35% in size; also: potency is read from the fitted curve at half-maximal effect)
In short: as §1

[8] = molecular target: Retinaldehyde dehydrogenase 3 (Homo sapiens) (UniProt P47895); test: qHTS for Inhibitors of the Aldehyde Dehydrogenase Family (ALDH1A3) Primary screen (AID 2061315);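 also: plate controls were DMSO vehicle for no effect and reference inhibitor for full effect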
[9] = BET inhibitor-based combinations targeting novel dependencies in MECOM-rearranged (r) AML: AML-194 cell line (AID 2202237; also: nearly all actives have a fitted effect of over 40% in size; also: potency is read from the fitted curve at half-maximal effect)
In short: as §1

NC(=O)c1ccc(-c2nc(-c3ccc4c(c3)OCO4)c(-c3ccccn3)[nH]2)cc1
inactive: activation [1] -10.5% | viability [2] 112% | Potency [3] | Potency [4] | Potency [5] | Potency [6] | Potency [7]

Oc1cc(-c2nc(-c3ccccc3)[nH]c2-c2ccncc2)ccc1Cl
active: Potency [3] 4.17 µM | Potency [4] 14.8 µM | Potency [5] 7.42 µM
inactive: activation [1] 22.4% | Potency [8]

COc1ccc2[nH]c(S(=O)Cc3ncc(C)c(OC)c3C)nc2n1 (stereo unspecified)
inactive: activation [1] 10.7% and 10% | Potency [8] | viability [2] 109% | Potency [6] | Potency [7] | Potency [9]

Clc1ccc(C(Cn2ccnc2)OCc2c(Cl)cccc2Cl)c(Cl)c1 (stereo unspecified)
inactive: activation [1] 27.9% and 17% | Potency [8] | Potency [6]
active: Potency [2] 26.3 µM | Potency [3] 10.5 µM | Potency [4] 18.6 µM | Potency [5] 26.3 µM | Potency [9] 18.6 µM

C[C@@H]1O[C@@H](O[C@@H]2\C=C/C=C\C=C/C=C\C[C@H](C)OC(=O)/C=C\[C@H]3O[C@@H]3C[C@H](O)C[C@]3(O)C[C@@H](O)[C@@H](C(=O)O)[C@H](C2)O3)[C@H](O)[C@H](N)[C@@H]1O
inactive: activation [1] 17.7% | Potency [8] | viability [2] 112% | Potency [3] | Potency [4] | Potency [5] | Potency [6] | Potency [7]

CN(C)S(=O)(=O)c1ccc2c(c1)C(=Cc1cc3c([nH]1)CCCC3)C(=O)N2
active: Potency [1] 1.37 µM | Potency [3] 5.9 µM | Potency [4] 2.09 µM
inactive: viability [2] 101%

COc1ccc2cc3[n+](cc2c1OC)CCc1cc2c(cc1-3)OCO2
active: Potency [2] 16.6 µM | Potency [3] 4.17 µM | Potency [4] 5.9 µM | Potency [5] 23.5 µM
inactive: activation [1] -7.97% | Potency [6]

Nc1nccc(-c2ccc3noc(-c4ccc(Cl)cc4)c3c2)n1
active: Potency [1] 34.3 µM
inactive: viability [2] 88.8%

O=c1ccn([C@@H]2O[C@H](CO)[C@H](O)[C@@H]2F)c(=O)[nH]1
inactive: activation [1] -22.6% | viability [2] 107% | Potency [3] | Potency [4] | Potency [5] | Potency [6] | Potency [7]

C[C@H](Nc1ncnc2nc[nH]c12)c1cc2cccc(Cl)c2c(=O)n1-c1ccccc1
active: Potency [2] 18.6 µM | Potency [3] 0.934 µM | Potency [6] 1.32 µM
inactive: activation [1] 7% | Potency [8]

NC(=O)c1ccc(-c2nc(-c3ccc4c(c3)OCCO4)c(-c3ccccn3)[nH]2)cc1
inactive: activation [1] -1.5% | viability [2] 104%

C[C@H]1COC2=C1C(=O)C(=O)c1c2ccc2c1CCCC2(C)C
active: Potency [2] 20.9 µM | Potency [3] 20.9 µM | Potency [4] 13.2 µM
inactive: activation [1] -1.94%

O=C1[C@H](Cc2ccc(O)cc2)N2C(=O)CCN(C(=O)NCc3ccccc3)[C@H]2CN1Cc1cccc2ccccc12
active: Potency [2] 11.8 µM | Potency [3] 9.34 µM | Potency [4] 9.34 µM | Potency [5] 5.25 µM | Potency [6] 9.34 µM
inactive: activation [1] 18.1%

CC1(C)Cc2c(sc(NC(=S)NC(=O)c3ccccc3)c2C(=O)O)CO1
inactive: activation [1] -34.5% | viability [2] 110% | Potency [3] | Potency [4] | Potency [5] | Potency [6] | Potency [7]

CC1(C)O[C@@H]2C[C@H]3[C@@H]4CCC5=CC(=O)C=C[C@]5(C)[C@@]4(F)[C@@H](O)C[C@]3(C)[C@]2(C(=O)CO)O1
inactive: activation [1] -9.6% | viability [2] 115% | Potency [3] | Potency [4] | Potency [5]

CC(C)NC[C@@H](C(=O)N1CCN(c2ncnc3c2[C@H](C)C[C@H]3O)CC1)c1ccc(Cl)cc1
inactive: viability [2] 102%
active: Potency [1] 34.3 µM

C[C@@H]1CN(CC(=O)N2CC(C)(C)c3ncc(Cc4ccc(F)cc4)cc32)[C@@H](CN2CCOC[C@H]2C)CN1
inactive: activation [1] -14.4% | viability [2] 86.9%

C[C@H](Nc1ncnc2nc[nH]c12)c1cc2ccc(F)cc2nc1-c1ccccn1
inactive: activation [1] 5% | Potency [8]
active: Potency [7] 18.6 µM

Nc1nc(Cl)nc2c1ncn2[C@@H]1O[C@H](CO)[C@@H](O)[C@@H]1F
active: Potency [2] 0.263 µM | Potency [3] 0.148 µM | Potency [4] 0.209 µM | Potency [5] 0.166 µM | Potency [6] 0.0263 µM | Potency [7] 0.0742 µM
inactive: activation [1] -10.7%

CC(=O)OCC(=O)[C@@]12N=C(C)O[C@@H]1C[C@H]1[C@@H]3CCC4=CC(=O)C=C[C@]4(C)[C@H]3[C@@H](O)C[C@@]12C
inactive: activation [1] -1.69% | viability [2] 113% | Potency [3] | Potency [4] | Potency [5] | Potency [6]

O=C(CCCCCCC(=O)Nc1cccnc1)NO
active: Potency [2] 5.25 µM | Potency [3] 5.9 µM | Potency [4] 2.35 µM | Potency [5] 4.68 µM | Potency [6] 7.42 µM | Potency [7] 3.32 µM | Potency [9] 8.33 µM
inactive: activation [1] 50.9%

CC(=O)OC[C@@H]1O[C@@H](n2ccc(=O)[nH]c2=O)[C@H](OC(C)=O)[C@H]1OC(C)=O
inactive: activation [1] 5.73% | viability [2] 108% | Potency [3] | Potency [4] | Potency [5] | Potency [6] | Potency [7] | Potency [9]

NCC1CCC(C(=O)O)CC1 (stereo unspecified)
inactive: activation [1] 20.7% | viability [2] 115% | Potency [3] | Potency [4] | Potency [5] | Potency [6] | Potency [7] | Potency [9]

CC(=O)SC[C@@H](C)C(=O)N1CCC[C@H]1C(=O)N[C@@H](Cc1ccccc1)C(=O)O
inactive: activation [1] -26.8% | viability [2] 115% | Potency [3] | Potency [4] | Potency [5] | Potency [6] | Potency [7] | Potency [9]

CCOC(=O)C=C[C@H](C[C@@H]1CCNC1=O)NC(=O)[C@@H](CC(=O)[C@@H](NC(=O)c1cc(C)on1)C(C)C)Cc1ccc(F)cc1
inactive: activation [1] 17.3% | viability [2] 120% | Potency [3] | Potency [4] | Potency [5] | Potency [6] | Potency [7] | Potency [9]

CN(C)CCc1c[nH]c2ccc(CS(=O)(=O)N3CCCC3)cc12
inactive: activation [1] -5.58% | viability [2] 115% | Potency [3] | Potency [4] | Potency [5] | Potency [6] | Potency [7] | Potency [9]

CC(N[C@H]1CCCC[C@H]1NC(=O)c1ccc(Cl)cc1)c1cccc2ccccc12 (stereo partly specified)
active: Potency [2] 26.3 µM | Potency [3] 16.6 µM | Potency [4] 13.2 µM | Potency [5] 11.8 µM | Potency [6] 11.8 µM | Potency [7] 11.8 µM | Potency [9] 8.33 µM
inactive: activation [1] 3.01%

CN(Cc1cc(Br)cc(Br)c1N)C1CCCCC1
inactive: activation [1] -11.7% and 14.8% | viability [2] 102% | Potency [3] | Potency [4] | Potency [5] | Potency [6] | Potency [7] | Potency [9]
